# This is a sample that favours compounds with a hit; in the whole collection about 4.9% have one here.
# Mdm2 MdmX PPI – human Mdm2/MdmX binding inhibition. SaOS-2 split-luciferase Mdm2/MdmX complementation, luminescence. AID 485346. 330,000 tested, 3% active. inhibition, % at 8 µM. O15151+Q00987;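 active = inhibition of at least 50% at 8 µM in the primary screen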
# Beta cell apopt – blocks beta cell apoptosis. INS-1E cytokine-induced death, ATP luminescence, 48 h; percent of positive-control rescue, neutral wells zero. 300,000 tested, 0.8% active. AID 435005. protection from apoptosis, % (concentration not given with the values);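 active = Every replicate reaches about 75%, or at least half do and their mean reaches it too, limit read from the data; inconclusive = At least half of replicates reach the limit but their mean does not; inactive = Under half of replicates reach the limit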;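 also: higher means more ATP so stronger rescue from cytokine killing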
# PP1 counter – PP1-alpha (human) inhibition in PP5 counter-screen. P62136. purified PP1alpha, OMFP fluorescence. inhibition, % at 6.7 µM. 320,000 tested, 0.9% active. AID 2235;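 active = inhibition above the mean inhibition of all tested compounds plus 3 SD, computed separately for each screening campaign, cut at about 15% in these data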
# Target sequence (P62136 whole entry, looked up): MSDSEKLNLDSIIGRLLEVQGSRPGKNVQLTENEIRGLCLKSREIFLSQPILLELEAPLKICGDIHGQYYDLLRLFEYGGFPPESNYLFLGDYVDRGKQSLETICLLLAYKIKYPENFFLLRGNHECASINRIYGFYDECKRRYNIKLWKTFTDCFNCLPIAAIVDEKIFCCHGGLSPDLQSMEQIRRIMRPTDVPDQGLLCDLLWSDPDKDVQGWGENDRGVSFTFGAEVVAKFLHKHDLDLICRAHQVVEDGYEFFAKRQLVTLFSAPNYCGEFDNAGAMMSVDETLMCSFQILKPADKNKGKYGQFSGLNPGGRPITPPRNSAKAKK
# CSC inhib – blocks cancer stem cells; cancer stem cell-like cells viability, luminescence; inhibition, % at 7.5 µM; 300,000 tested, 1.1% active; in the data active = inhibition above about 75%; inconclusive = no clear call, values can overlap the other calls; tested in HMLE shEcad cells
# Calb FLC – affects C. albicans growth with fluconazole | C. albicans CaCi-2 (fluconazole-resistant clinical isolate) + fluconazole, Alamar Blue growth, 48 h | growth inhibition, % (concentration not given with the values) | 300,000 tested, 0.57% active | AID 1979;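 active = growth inhibition above about 58% in most replicates, limit read from the data, passing the limit was not always enough; inconclusive = exactly half the replicates above a set limit; inactive = most replicates below a set limit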;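 also: all wells also contain fluconazole at 8 µg/ml as a sub-toxic cotreatment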
# PP5 primary – PP5 (human) phosphatase inhibition; P53041; purified PP5c, OMFP substrate fluorescence; inhibition, % at 6.7 µM; 320,000 tested, 0.18% active;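 active = inhibition above the campaign's mean inhibition across all tested compounds plus 3 SD, cut at about 9.5% in these data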
# Mdm2 MdmX conf – confirmation of human Mdm2/MdmX interaction inhibitors; 10,000 tested, 55% active; shares compounds with Mdm2 MdmX PPI; AID 489028; inhibition, % at 8 µM; Mdm2-MdmX binding, luminescent assay; in the data active = inhibition above about 40%
# FLuc counter – counter-screen for Mdm2/MdmX inhibitors: full-length luciferase. 6,200 tested, 77% active. SaOS-2 full-length luciferase counterscreen, luminescence. inhibition, % at 8 µM. shares compounds with Mdm2 MdmX PPI;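 active = mean inhibition at 8 µM reaching about 37%, which flags the compound as non-specific, limit read from the data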;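 also: p53-null SaOS-2 cells with luciferase driven by a doxycycline-inducible promoter; compound on cells about two nights before reading with doxycycline added after day one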
# A number is an active result; i = inactive; ? = inconclusive; nt = no result shown.
SMILES,Mdm2 MdmX PPI,Beta cell apopt,PP1 counter,CSC inhib,Calb FLC,PP5 primary,Mdm2 MdmX conf,FLuc counter
COc1ccccc1N(CN1C(=O)c2ccccc2C1=O)C(=O)c1cccc(C)c1,i,i,i,i,i,i,nt,nt
C[C@@H](NC(=O)c1nc[nH]c1C(=O)N[C@@H](CCCCNC(=O)OC(C)(C)C)C(=O)OC(C)(C)C)c1ccccc1,i,i,i,i,i,i,nt,nt
O=C(O)c1[nH]c2ccc(Cl)cc2c1CC(=O)N1CCN(C(=O)c2ccco2)CC1,i,i,i,i,i,i,nt,nt
N#Cc1cc2c(nc1SCC(=O)N1CCOCC1)CCCCC2,81,nt,i,nt,i,i,86,115
COC(=O)c1c(-c2ccc(OC)cc2)oc2ccc(-c3ccc(OC)nc3)cc12,82,i,i,i,i,i,57,45
Cc1ccc(-c2sc(-c3ccccc3)nc2CC(=O)Nc2ccccc2F)cc1,52,141,i,i,i,i,i,nt
COc1ccccc1/C=C\C(=O)NCC(=O)N/N=C/c1cccc(OC)c1O,51,i,i,i,i,i,i,nt
CCN(CC)CCCN(C(=O)c1ccccc1F)c1nc(-c2ccc(OC)cc2)cs1,50.5,i,i,i,i,i,41.7,68.8
CCc1cc2cc3c(cc2nc1SCC(=O)Nc1nccs1)OCO3,71,i,i,i,i,i,i,nt
CCN1CCCC1CNC(=O)c1ccc2c(c1)NC(=O)/C(=C\c1ccc(OC)c(OC)c1)S2 (stereo not drawn),53,i,i,i,i,i,i,nt
COc1ccc(-c2csc(/C(C#N)=C\c3ccc(O)c([N+](=O)[O-])c3)n2)cc1OC,53,i,i,i,i,i,47,62
O=C(C[C@H]1C[C@H](C(=O)N2CCCCC2)[C@@]2(CCc3ccccc3)c3[nH]c4ccc(Cl)cc4c3CCN2C1=O)NCc1cccc(C(F)(F)F)c1,66,nt,nt,nt,nt,nt,61,i
CCN1CCN(Cc2ccc(NC(=O)c3cc(NC(=O)c4cc(-c5ccc(OC)cc5)n[nH]4)cc(OC)c3)cc2C(F)(F)F)CC1,95,i,i,?,i,i,i,nt
COc1ccccc1-n1cnc2cc(NCc3cccs3)ccc21,50.6,i,i,i,i,i,55.5,80.1
CCOC(=O)c1cc(-c2ccccc2)sc1NC(=O)C(C)N1C(=O)c2ccccc2C1=O (stereo not drawn),i,i,i,i,i,i,nt,nt
COc1ccc(COC(=O)c2cc([N+](=O)[O-])ccc2N2CCOCC2)cc1F,72,i,i,i,i,i,78,125
O=C(CCl)N1CCN(S(=O)(=O)Cc2ccccc2)CC1,71,i,i,nt,nt,i,i,nt
C/C(=N\NC(=O)c1cc(-c2ccncc2)nc2ccccc12)c1ccc(OC(F)F)cc1,i,i,i,i,i,i,nt,nt
CCCC(=O)OCCNc1cc(Sc2nc3ccccc3[nH]2)c2nonc2c1[N+](=O)[O-],96.1,i,i,i,i,i,99.2,52.6
Cn1c(=O)c(=O)n(C)c2cc(S(=O)(=O)CCC(=O)Nc3ccc(C(F)(F)F)cc3)ccc21,i,i,i,i,i,i,nt,nt
Cc1ccc(-n2cc(CN3CCC(CO)(Cc4cccc(C(F)(F)F)c4)CC3)cn2)cc1,84,i,i,i,i,i,48,69
COc1ccccc1/C=C/C=C1\Oc2c(ccc(O)c2CN(C)C)C1=O,61,i,i,i,i,i,43,44
C=C(C)C(=O)N1CC2(CC(c3cccc(NC(=O)CC(c4ccccc4)c4ccccc4)c3)=NO2)C[C@H]1C(N)=O (stereo partly drawn),i,i,i,i,i,i,nt,nt
COc1ccc2[nH]c3c(N4CCN(Cc5ccc6c(c5)OCO6)CC4)ncnc3c2c1,57,i,i,i,i,i,i,nt
Cc1cccc(CCN2C(Nc3ccccc3)=NC[C@@H]2CC(C)C)c1,i,i,i,i,nt,i,nt,nt
SMILES,Mdm2 MdmX PPI,Beta cell apopt,PP1 counter,CSC inhib,Calb FLC,PP5 primary,Mdm2 MdmX conf,FLuc counter
CS(=O)(=O)Nc1ccc(C2=NN(C(=O)c3ccccc3)C(c3cccs3)C2)cc1 (stereo not drawn),i,i,i,i,i,i,nt,nt
Cc1onc(-c2ccccc2)c1C(=O)N1CCCCCC1,i,i,i,i,i,i,nt,nt
Cc1ccc(-c2ccc(/C=N\NC(=O)c3cc4c(ccc5ccccc54)o3)o2)cc1[N+](=O)[O-],94,i,i,i,i,i,i,nt
COc1ccc(Cn2c(CCC(=O)Nc3ccccc3)nc3cccnc32)cc1,77,i,i,i,i,i,i,nt
COc1ccc2nc(-n3c(C)ccc3C)sc2c1,i,i,i,i,i,i,nt,nt
COc1ccc([N+](=O)[O-])cc1NC(=O)C1CCCN1S(=O)(=O)c1cccs1 (stereo not drawn),i,i,i,i,i,i,nt,nt
Nc1cc(N)cc(C(=O)OCC(=O)Nc2cc(S(=O)(=O)N3CCCCC3)ccc2Cl)c1,i,i,i,nt,i,i,nt,nt
CC(C)(C)NC(=O)C(c1ccc(-c2ccccc2)cc1)N(C[C@H]1CC[C@@H]([C@@H]2CC[C@H](CO)O2)O1)C(=O)c1ccc(-c2ccccc2)cc1 (stereo partly drawn),88,nt,nt,nt,nt,nt,47,52
CCOc1ccc(Nc2nc(N)nc(CCl)n2)cc1,98.1,i,i,i,i,i,98.0,56.5
OCCN1CCN(c2ncnc3ccc(Br)cc23)CC1,51,nt,i,nt,i,i,60,45
COc1ccc(Cn2c(C(C)C)nc3sc4ccccc4c(=O)c3c2=O)cc1,i,i,i,i,i,i,nt,nt
CCOc1ccccc1NC(=O)NNC(=O)COc1cccc(C)c1C,i,i,i,i,i,i,nt,nt
CS(=O)(=O)N1CCC(C(=O)N2CCN(c3ccc(F)cc3)CC2)CC1,i,i,i,i,i,i,nt,nt
CCOC(=O)CSC1=NC(=O)/C(=C/c2ccc(OC)cc2)S1,76,i,i,i,i,i,53,i
CN(C(=O)CSc1nnnn1-c1ccccc1)C1CCS(=O)(=O)C1 (stereo not drawn),i,i,i,i,i,i,nt,nt
CCOC(=O)c1ccc(NCc2cccnc2)cc1,i,i,i,i,i,i,nt,nt
Cc1ccc2[nH]c3c(c2c1)CCCC3NC(=O)CCl (stereo not drawn),80,i,i,i,i,i,i,i
CCOc1ccccc1/C=N/Nc1ccnc(=O)[nH]1,i,i,nt,i,i,nt,nt,nt
CN(c1ccccc1)S(=O)(=O)c1ccc(C(=O)N2CCCC(C(F)(F)F)C2)cc1 (stereo not drawn),i,i,i,i,i,i,nt,nt

# Screening results deposited in PubChem BioAssay by several laboratories.
